Molecules are shown by their SMILES. Hit rate of the full screen: of about 150,000 compounds, about 540 (0.36%) showed an effect of 50% or more. The full list was thinned out, with strong results kept by preference.

A word on the % Inhibition: it is the drop in the measured response relative to a control, in per cent.

The test system of the assay is Plasmodium falciparum. In words: Primary screen in NF54 nanoGlo assay, in single point, at 2uM, 72h; a lower Z score goes with more inhibition. The class given is functional, Erythrocyte. Particulars: timepoint 72 hour.
As for `CCS(=O)(=O)N1CCC(N2C(=O)[C@@H]3CC[C@@H](c4ccccc4)N3C2=O)CC1`, the “% Inhibition” value is given as 42% and the Z score is given as 0.94.

For `COc1ccc2c(O)c(C(=O)NCCN(C)C)cnc2c1`, the “% Inhibition” value was -7% and the Z score was 0.96.

On to `N#C[C@@H](C(=O)c1cc2ccccc2[nH]1)c1nc2ccccc2s1`, for which the “% Inhibition” value is given as 16% and the Z score was found to be -2.03.

Take `O=C(NC[C@]12C[C@H]1COC21CCC1)c1ncoc1-c1ccon1`: the “% Inhibition” value was 5% and the Z score is given as -0.99.

`COc1ccccc1C(=O)NC1=NN2C(=NC(c3ccc(Cl)cc3)=C[C@H]2c2ccc(Cl)cc2)N1`: the “% Inhibition” value came to 97% and the Z score is listed as -10.07.

Take `CCO[C@H]1CN(C)C[C@@H]1Nc1cc(C)nc(Nc2cccc(O)c2)n1`: the “% Inhibition” value is reported as -6% and the Z score is on record as 1.08.

For the compound `COC[C@H]1CN(C)CC12CCN(C(=O)Cc1ccc(Cl)cc1)CC2`, the “% Inhibition” value is 9% and the Z score stood at -1.07.

On to `Cc1ccc(C(=O)c2nocc2C(=O)c2cccnc2)cc1`, for which the “% Inhibition” value was 1% and the Z score was -0.19.

`Cc1cc(C(=O)NCc2ccncc2)c(=O)n(C)c1C`: the “% Inhibition” value was -11% and the Z score turned out to be 1.52.

In the case of `O=C(CN(CC1CCCO1)C(=O)C1CC1(Cl)Cl)N1CCCC1` (stereo not drawn), the “% Inhibition” value is -19% and the Z score was 1.85.

Turning to `Cc1ccc(S(=O)(=O)n2cc(C)[nH]c2=O)cc1`, the “% Inhibition” value is listed as -23% and the Z score is recorded as 2.15.

Regarding `OC(CNC1CCCNc2ccccc21)c1ccc(Cl)s1` (stereo not drawn), the “% Inhibition” value was 57% and the Z score is -4.74.

On to `CNc1nc(NCc2ccccc2)nc2ccccc12`, for which the “% Inhibition” value was 81% and the Z score is -8.4.

As for `CC(C)CC[C@@H](CCNCc1ccccn1)c1ccc(Cl)cc1`, the “% Inhibition” value is 25% and the Z score came out at -3.14.

`O=C(NC1CCCC1)[C@@H](c1ccccc1)N1CCS(=O)(=O)CC1`: the “% Inhibition” value is reported as 7% and the Z score is on record as -0.84.

As for `COCC(C)(C)c1noc(-c2ccc(C(F)(F)F)c(=O)[nH]2)n1`, the “% Inhibition” value is reported as -6% and the Z score is listed as 0.62.

Consider `Cc1ccnc([C@@H](NC(=O)c2c[nH]c3cc(C)nn3c2=O)C2CC2)c1`, for which the “% Inhibition” value is -2% and the Z score is listed as 0.39.

Take `CN(C)Cc1ccc(O)c(CCc2ccccc2)n1`: the “% Inhibition” value was 64% and the Z score is -4.36.

`FC(F)(F)c1ccc(N2CCC(n3ccnn3)CC2)nn1`: the “% Inhibition” value amounted to 0% and the Z score is listed as -0.04.

As to `Cc1csc(S(=O)(=O)N2CC[C@H](n3cccn3)C2)c1`, the “% Inhibition” value was 82% and the Z score is 1.47.

For the compound `CNC(=O)[C@@H]1C[C@@H](Nc2ccnc(OC)c2C#N)CN1Cc1ccccn1`, the “% Inhibition” value is 2% and the Z score amounted to -0.32.

For the compound `CC(NC(CC1CCC1)c1ccccc1)c1cn(C)nn1` (stereo not drawn), the “% Inhibition” value is reported as 6% and the Z score came to -0.82.

With `Cc1cc(C)nc(-c2cccc(C(=O)NC[C@H]3CCOC3)c2)n1`, the “% Inhibition” value is -2% and the Z score is 0.19.

With `COCCN1C(=O)c2ccc(C(=O)NCc3ccncc3)cc2C1=O`, the “% Inhibition” value was -3% and the Z score is recorded as 0.39.

In the case of `Cc1cc(C)nc(NCCC[C@H]2CCCCO2)n1`, the “% Inhibition” value is reported as 54% and the Z score is 0.94.

For the compound `O[C@@H](CNc1ncnc2sccc12)c1ccc(Cl)c(F)c1`, the “% Inhibition” value is listed as 28% and the Z score came to -3.21.

Turning to `CN(CCO)C[C@@H]1CN(C(=O)C2(c3ccccc3)CCCC2)C[C@@H]1CO`, the “% Inhibition” value is -27% and the Z score is recorded as 2.7.

In the case of `O=C(O)C1(NCc2cc(-c3ccc(Cl)cc3)no2)CCCC1`, the “% Inhibition” value is given as 11% and the Z score is -1.27.

Take `Cc1ccc(Nc2nc(N)nc(CN3CCCCCCC3)n2)cc1`: the “% Inhibition” value was -5% and the Z score amounted to 0.66.

Take `Cc1nc(NC(=O)CC2=CCCCC2)n(C)n1`: the “% Inhibition” value is 5% and the Z score was -0.53.

For the compound `O=C(Cn1nnc2ccccc21)c1ccccc1`, the “% Inhibition” value was -12% and the Z score came out at 1.78.

Take `O=c1c2cc(F)ccc2c(Br)cn1CC1(CO)COC1`: the “% Inhibition” value is on record as 20% and the Z score is -2.48.

In the case of `COc1ccc(-c2nn(-c3ccccc3F)cc2CN2CCOCC2)cc1`, the “% Inhibition” value is given as -19% and the Z score is recorded as 3.28.

`COc1ccc(CC(=O)N2CC3(C[C@H](N4CCCCC4)CO3)C2)cc1`: the “% Inhibition” value was -5% and the Z score is 0.75.

On to `NC(=O)[C@@H]1CCCN1C(=O)c1ccnc(OC2CCCCC2)c1`, for which the “% Inhibition” value is on record as 53% and the Z score is 0.89.

Regarding `O=C1C[C@@H](c2ccccc2)N(Cc2ccncc2)CCCNCCN1`, the “% Inhibition” value is -9% and the Z score came to 1.07.

In the case of `CCOC1CC(NC2CC(c3ccc(F)cc3)C2)C12CCC2` (stereo not drawn), the “% Inhibition” value came out at 85% and the Z score is listed as -15.92.

With `O=C(Cc1ccccc1)N1CCN(c2cc(N3CCCC3)ncn2)CC1`, the “% Inhibition” value was -8% and the Z score was 0.94.

With `Cc1ccsc1C(=O)NCCNc1ncccn1`, the “% Inhibition” value is -7% and the Z score is 0.93.

As for `CC(=O)Nc1ccccc1CN(Cc1ccc(F)cc1F)C1CC1`, the “% Inhibition” value amounted to 9% and the Z score is reported as -0.85.

Regarding `CC(C)C(=O)N[C@@H](N1CCCCCC1)C(Cl)(Cl)Cl`, the “% Inhibition” value came to -15% and the Z score was 2.02.

Regarding `O=C(Nc1nc(C(=O)N2CCN(c3ncccn3)CC2)co1)c1ccsc1`, the “% Inhibition” value is listed as -2% and the Z score is 0.31.

For `CCNc1nc(C)cc(NCCNC(=O)c2cccc(Cl)c2)n1`, the “% Inhibition” value was 23% and the Z score amounted to -3.44.

With `COc1ccc(C2CN(Cc3ccccn3)CC2CN(Cc2ccc(F)cc2)C(C)=O)cc1` (stereo not drawn), the “% Inhibition” value is recorded as 15% and the Z score is -1.72.

For the compound `CCOC(=O)c1nsc(Cl)c1Cl`, the “% Inhibition” value came to 4% and the Z score is -0.44.

As to `C[C@H](Nc1ncc(C(F)(F)F)cc1Cl)C(N)=O`, the “% Inhibition” value is on record as -10% and the Z score was found to be 1.96.

Regarding `CC1CC(Nc2ncnc3cc(Br)ccc23)CCN1C` (stereo not drawn), the “% Inhibition” value is listed as 97% and the Z score is recorded as -8.72.

For the compound `O=C(NC[C@H]1OC[C@@H](NCc2cccnc2)[C@@H]1O)c1ccc(F)cc1`, the “% Inhibition” value amounted to -7% and the Z score is on record as 0.99.

For the compound `CNC(=O)[C@H](CNC(=O)c1ccc(=O)[nH]n1)Cc1ccc(F)cc1C`, the “% Inhibition” value is recorded as -8% and the Z score came to 1.4.

With `Cc1ccc(CNC(=O)CC2CC2)c2cccnc12`, the “% Inhibition” value is recorded as -16% and the Z score was 2.46.

`CC(C)c1cc(=O)[nH]c(-n2nc(C3CC3)cc2NC(=O)COc2ccc3ccccc3c2)n1`: the “% Inhibition” value is 54% and the Z score is listed as -12.73.

For `CCOC(=O)c1n[nH]cc1CNCc1cccnc1N(C)C`, the “% Inhibition” value was 4% and the Z score came to -0.61.

Turning to `COc1ccc(-c2cc3n(n2)CCC(=O)N3Cc2ccc(C(=O)NCCN3CCCCC3)cc2)cc1`, the “% Inhibition” value stood at 10% and the Z score is -1.2.

As for `CC(C)C(=O)N(Cc1ccc(-c2ccc(Cl)cc2)o1)[C@H]1CCS(=O)(=O)C1`, the “% Inhibition” value is listed as 1% and the Z score is -0.15.

The record behind these values is ChEMBL document CHEMBL4888484, “Replenishing the malaria drug discovery pipeline: Screening and hit evaluation of the MMV Hit Generation Library 1 (HGL1) against asexual blood stage Plasmodium falciparum ,using a nano luciferase reporter read-out” (2022).
